Measured values: PubChem BioAssay
Calls of active or inactive are those of the source.

How the values were obtained:
[1] = test system: Plasmodium falciparum Sir2 (PF13_0152, Sir2A); assay: Plasmodium falciparum Sir2A binding compounds – biochemical, small-molecule microarray, 635 nm fluorescence, primary screen (AID 1098); conditions: fluorescence 635 nm, higher = more signal;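 also: score merges spot fluorescence intensity with its signal-to-noise ratio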
[2] = probe aDKK1 binding to arrayed compounds – biochemical, biotinylated probe, 635/667 nm fluorescence, primary screen (AID 1099); conditions: small-molecule microarray, higher = more signal;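 also: score merges 667nm spot fluorescence with signal to noise across triplicate slides; reference of the scale not given here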
[3] = probe aCHRDL2 binding to arrayed compounds – biochemical, biotinylated probe, 635/667 nm fluorescence, primary screen (AID 1100); conditions: small-molecule microarray, higher = more signal
[4] = change in splice reporter luminescence, either direction, cell-based, HEK293, spliceosome inhibition project, primary screen (AID 1101); conditions: HEK293 splicing luciferase reporter, 24 h, higher = more signal, called active from +8 up or from −8 down;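 also: HEK293 cells carrying a splicing-competent luciferase reporter gene; test concentration not given here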
[5] = target: Fibroblast growth factor 10 (Homo sapiens) (UniProt O15520); assay: compounds binding fibroblast growth factor 10 – biochemical, small-molecule microarray, 635 nm fluorescence, primary screen (AID 1102); conditions: FGF10 binding, fluorescence 635 nm, higher = more signal
Sequence of Fibroblast growth factor 10 (Homo sapiens) (O15520 whole entry, looked up): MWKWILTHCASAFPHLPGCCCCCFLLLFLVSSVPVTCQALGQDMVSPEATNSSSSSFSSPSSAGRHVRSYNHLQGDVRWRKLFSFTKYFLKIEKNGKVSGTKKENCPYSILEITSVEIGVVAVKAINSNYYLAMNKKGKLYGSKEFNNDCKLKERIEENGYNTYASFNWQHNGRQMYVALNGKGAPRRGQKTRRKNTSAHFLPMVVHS

[6] = test system: glycogen synthase kinase-3 (GSK3A per assay name; protocol says GSK3B); assay: compounds binding glycogen synthase kinase-3 – biochemical, small-molecule microarray, 635 nm fluorescence, GSK3A, primary screen (AID 1103); conditions: fluorescence 635 nm, higher = more signal; also: the record names both GSK3A and GSK3B
[7] = target: Epidermal growth factor receptor (Homo sapiens) (UniProt P00533); assay: compounds binding epidermal growth factor receptor – biochemical, small-molecule microarray, 635 nm fluorescence, primary screen (AID 1104); conditions: EGFR binding, higher = more signal;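 also: score merges 667 nm emission intensity with spot signal to noise over triplicate slides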
Sequence of Epidermal growth factor receptor (Homo sapiens) (P00533 whole entry, looked up): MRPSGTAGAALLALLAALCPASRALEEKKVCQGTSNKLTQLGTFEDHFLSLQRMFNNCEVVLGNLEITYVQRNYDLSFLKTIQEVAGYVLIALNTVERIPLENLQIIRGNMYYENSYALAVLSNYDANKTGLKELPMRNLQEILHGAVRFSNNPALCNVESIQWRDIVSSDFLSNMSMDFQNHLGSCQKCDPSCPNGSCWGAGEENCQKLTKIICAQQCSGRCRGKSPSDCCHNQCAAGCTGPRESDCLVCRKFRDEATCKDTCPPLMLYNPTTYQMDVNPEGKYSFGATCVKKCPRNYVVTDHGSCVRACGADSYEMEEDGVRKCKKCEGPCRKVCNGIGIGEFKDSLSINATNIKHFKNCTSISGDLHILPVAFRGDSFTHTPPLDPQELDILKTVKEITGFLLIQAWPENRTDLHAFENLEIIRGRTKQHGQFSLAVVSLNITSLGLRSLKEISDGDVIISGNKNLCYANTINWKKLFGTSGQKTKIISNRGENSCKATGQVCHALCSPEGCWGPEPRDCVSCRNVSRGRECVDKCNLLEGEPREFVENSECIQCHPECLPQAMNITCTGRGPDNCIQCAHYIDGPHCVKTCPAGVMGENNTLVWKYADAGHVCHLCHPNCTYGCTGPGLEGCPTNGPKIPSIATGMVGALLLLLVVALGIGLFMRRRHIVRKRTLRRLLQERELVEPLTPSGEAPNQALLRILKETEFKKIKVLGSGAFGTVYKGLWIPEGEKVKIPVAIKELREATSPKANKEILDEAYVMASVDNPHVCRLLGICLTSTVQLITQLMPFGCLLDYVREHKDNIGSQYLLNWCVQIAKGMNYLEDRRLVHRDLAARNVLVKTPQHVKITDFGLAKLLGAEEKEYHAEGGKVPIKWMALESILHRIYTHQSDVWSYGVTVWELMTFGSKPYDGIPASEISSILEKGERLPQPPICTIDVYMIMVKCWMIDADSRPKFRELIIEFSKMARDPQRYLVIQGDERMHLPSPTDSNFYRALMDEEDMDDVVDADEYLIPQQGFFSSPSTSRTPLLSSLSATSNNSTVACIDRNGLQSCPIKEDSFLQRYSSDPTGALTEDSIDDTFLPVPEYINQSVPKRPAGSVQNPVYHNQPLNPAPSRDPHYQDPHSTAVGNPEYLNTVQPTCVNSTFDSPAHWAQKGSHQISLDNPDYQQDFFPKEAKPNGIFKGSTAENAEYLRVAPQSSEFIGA

[8] = target: Follistatin-related protein 3 (Homo sapiens) (UniProt O95633); assay: compounds binding follistatin-related protein 3 – biochemical, small-molecule microarray, 635 nm fluorescence, primary screen (AID 1105); conditions: FSTL3 binding, higher = more signal;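 also: score merges emission near 667 nm and signal to noise per printed spot across three slides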
Sequence of Follistatin-related protein 3 (Homo sapiens) (O95633 whole entry, looked up): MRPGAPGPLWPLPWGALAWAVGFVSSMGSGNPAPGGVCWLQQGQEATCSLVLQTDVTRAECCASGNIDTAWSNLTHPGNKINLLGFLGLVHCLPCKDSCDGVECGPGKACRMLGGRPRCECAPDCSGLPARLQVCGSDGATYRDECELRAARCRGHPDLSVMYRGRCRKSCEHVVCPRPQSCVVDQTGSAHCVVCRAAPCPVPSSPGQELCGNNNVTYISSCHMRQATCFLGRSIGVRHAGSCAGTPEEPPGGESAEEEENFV

[9] = target: Dickkopf-related protein 1 (Homo sapiens) (UniProt O94907); assay: small molecules binding DKK1 protein – biochemical, small-molecule microarray, 635 nm fluorescence scan, primary screen (AID 1106); conditions: higher = more signal;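 also: score merges emission near 667 nm with signal to noise over three replicate slides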
Sequence of Dickkopf-related protein 1 (Homo sapiens) (O94907 whole entry, looked up): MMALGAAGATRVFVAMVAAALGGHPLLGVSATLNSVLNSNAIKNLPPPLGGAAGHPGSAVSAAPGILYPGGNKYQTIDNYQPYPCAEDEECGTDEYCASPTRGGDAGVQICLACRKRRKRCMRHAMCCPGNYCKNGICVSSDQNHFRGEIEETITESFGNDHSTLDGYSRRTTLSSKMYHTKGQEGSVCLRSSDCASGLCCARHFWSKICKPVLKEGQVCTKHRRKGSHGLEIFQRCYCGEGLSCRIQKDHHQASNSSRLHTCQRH

[10] = test system: Inhibin beta A chain (activin A); assay: small molecules binding activin A – biochemical, small-molecule microarray, 635 nm fluorescence scan, primary screen (AID 1107); conditions: INHBA, higher = more signal;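 also: mouse activin A protein probed at 4.33 µg/mL on printed slides; score merges bound-protein fluorescence near 667 nm with spot signal-to-noise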

CN1C(=O)C2C=CC(C(O)c3ccc(I)cc3)N(NC(=O)OC(C)(C)C)C2C1=O (stereo not given)
composite z-score [1]: 1.22
composite z-score [2]: 0.829
composite z-score [3]: 1.05
z-score [4]: 2.31 (inactive)
composite z-score [5]: 0.599
composite z-score [6]: 1.24
composite z-score [7]: 0.04
composite z-score [8]: 0.925
composite z-score [9]: -0.168
composite z-score [10]: 0.599

COC(=O)c1c(CC[C@@H](CO)NC(=O)N[C@H](Cc2ccccc2)Cn2cc(-c3ccccc3N)nn2)oc(C(C)=O)c1C(=O)OC
composite z-score [1]: 0.326
composite z-score [2]: 0.759
composite z-score [3]: 0.886
z-score [4]: 0.433 (inactive)
composite z-score [5]: 0.865
composite z-score [6]: 0.355
composite z-score [7]: -0.165
composite z-score [8]: 0.204
composite z-score [9]: -0.299
composite z-score [10]: 0.95

CO[C@H]1COC(=O)[C@@H]2CCCN2C(=O)[C@@H](C)COC(=O)CC=C[C@@H]1C
composite z-score [1]: 0.474
composite z-score [2]: -0.342
composite z-score [3]: -0.919
z-score [4]: 0.00841 (inactive)
composite z-score [5]: 0.618
composite z-score [6]: 1.05
composite z-score [7]: 1.15
composite z-score [8]: 1.11
composite z-score [9]: 1.1
composite z-score [10]: -0.24

C[C@H](c1ccccc1)N1C(=O)[C@H]2[C@@H]3C(=CC[C@H]2C1=O)C(=O)[C@H]1O[C@H]1[C@H]3O
composite z-score [1]: 0.816
composite z-score [2]: -0.191
composite z-score [3]: -0.559
z-score [4]: 4.45 (inactive)
composite z-score [5]: 0.388
composite z-score [6]: 0.359
composite z-score [7]: 0.626
composite z-score [8]: 0.359
composite z-score [9]: 0.87
composite z-score [10]: 0.527

[N-]=[N+]=NCc1ccccc1[C@@H]1OC(c2ccc(OCCCO)cc2)=N[C@]1(Cc1ccccc1)C(=O)N1CCOCC1
composite z-score [1]: 1.57
composite z-score [2]: 1.2
composite z-score [3]: 0.798
z-score [4]: -0.962 (inactive)
composite z-score [5]: 1
composite z-score [6]: 1.29
composite z-score [7]: 0.0588
composite z-score [8]: 0.589
composite z-score [9]: 0.315
composite z-score [10]: 0.182

CC1CC/C=C\[C@H]2OC34C=CCN(Cn5nnc6ccccc65)C(=O)[C@H]3N(CCO)C(=O)[C@@H]4C2C(=O)O1 (stereo not given in full)
composite z-score [1]: 2
composite z-score [2]: -0.559
composite z-score [3]: 0.514
z-score [4]: -1.58 (inactive)
composite z-score [5]: -1.16
composite z-score [6]: 0.476
composite z-score [7]: -1.01
composite z-score [8]: 0.0695
composite z-score [9]: -0.52
composite z-score [10]: 1.19

Cn1cccc1C(O)C1C=CC2C(=O)NC(=O)C2N1Nc1ccccn1 (stereo not given)
composite z-score [1]: 0.71
composite z-score [2]: 0.0275
composite z-score [3]: 0.0176
z-score [4]: 1.36 (inactive)
composite z-score [5]: -0.121
composite z-score [6]: -0.0788
composite z-score [7]: 0.459
composite z-score [8]: 0.533
composite z-score [9]: 0.133
composite z-score [10]: 1.49

[N-]=[N+]=Nc1ccccc1C[C@@]1(C(N)=O)N=C(c2ccc(OCCCO)cc2)O[C@@H]1c1ccccc1
composite z-score [1]: 0.616
composite z-score [2]: 1.53
composite z-score [3]: 1.3
z-score [4]: -1.23 (inactive)
composite z-score [5]: -0.0111
composite z-score [6]: -0.0514
composite z-score [7]: -0.874
composite z-score [8]: -0.0838
composite z-score [9]: -0.82
composite z-score [10]: 1.34

COCCCNC(=O)[C@@]1(Sc2ccc(C)cc2)CC(=O)N(Cc2ccccc2)[C@@H]1c1ccc(CO)cc1I
composite z-score [1]: 0.179
composite z-score [2]: 0.996
composite z-score [3]: 1.31
z-score [4]: -0.606 (inactive)
composite z-score [5]: -0.144
composite z-score [6]: -0.969
composite z-score [7]: -1.28
composite z-score [8]: -0.238
composite z-score [9]: -1.4
composite z-score [10]: 1.12

CC(C)c1ccc(NN2C(C(O)c3ccc4c(c3)OCO4)C=CC3C(=O)N(c4ccccc4)C(=O)C32)cc1 (stereo not given)
composite z-score [1]: 1.19
composite z-score [2]: 0.521
composite z-score [3]: 0.944
z-score [4]: 1.18 (inactive)
composite z-score [5]: 0.584
composite z-score [6]: 1.18
composite z-score [7]: 0.407
composite z-score [8]: 0.886
composite z-score [9]: 0.263
composite z-score [10]: 0.581

C=CCN1C(=O)[C@]2(O[C@H](CCn3cc(CCO)nn3)[C@@H]([Si](C)(C)c3ccc(OC)cc3)[C@@H]2C)c2cc(N3CCOC3=O)ccc21
composite z-score [1]: 1.62
composite z-score [2]: -0.286
composite z-score [3]: 0.223
z-score [4]: 2.29 (inactive)
composite z-score [5]: 0.301
composite z-score [6]: 0.341
composite z-score [7]: -0.82
composite z-score [8]: -0.609
composite z-score [9]: -0.555
composite z-score [10]: 0.175

COc1ccc(O[C@H]2C=C[C@@H](c3ccccc3)O[C@@H]2CON=C[C@@H](C)[C@H](OCc2ccccc2)C(C)C)cc1
composite z-score [1]: -0.369
composite z-score [2]: -0.406
composite z-score [3]: -0.17
z-score [4]: 0.275 (inactive)
composite z-score [5]: -1.11
composite z-score [6]: -1.04
composite z-score [7]: -0.805
composite z-score [8]: -0.761
composite z-score [9]: -0.733
composite z-score [10]: 0.272

CCN1C(=O)[C@H]2[C@H]3[C@H](O)[C@H](O)CC(=NO[C@@H]4O[C@H](CO)[C@@H](O)[C@H](O)[C@H]4O)[C@@H]3CC[C@H]2C1=O
composite z-score [1]: 0.562
composite z-score [2]: -0.291
composite z-score [3]: -0.233
z-score [4]: -0.448 (inactive)
composite z-score [5]: -0.584
composite z-score [6]: -1.42
composite z-score [7]: -0.831
composite z-score [8]: -0.534
composite z-score [9]: -0.0655
composite z-score [10]: 0.613

COC(=O)CC=C[C@@H](C)[C@@H](C=NO[C@H](C)c1cn([C@@H]2COC[C@H]2O)nn1)OC
composite z-score [1]: 0.626
composite z-score [2]: -0.43
composite z-score [3]: -0.611
z-score [4]: 0.605 (inactive)
composite z-score [5]: 0.739
composite z-score [6]: 0.617
composite z-score [7]: 0.856
composite z-score [8]: 1.06
composite z-score [9]: 0.492
composite z-score [10]: -0.335

CCOC(=O)NN=C1C[C@@H](O)[C@@H](O)[C@@H]2[C@@H]3C(=O)N(C(C)(C)C)C(=O)[C@@H]3CC[C@@H]12
composite z-score [1]: -0.241
composite z-score [2]: 0.166
composite z-score [3]: 0.599
z-score [4]: 0.172 (inactive)
composite z-score [5]: 0.34
composite z-score [6]: -1.09
composite z-score [7]: 0.43
composite z-score [8]: -1
composite z-score [9]: -0.567
composite z-score [10]: -2.83

C=C(COC)/C(=C/C[C@H](OC(=O)c1ccncc1)c1ccc(CO)o1)c1cc(C(=O)OC)ccc1OC
composite z-score [1]: 1.69
composite z-score [2]: -0.0393
composite z-score [3]: -0.0885
z-score [4]: -0.647 (inactive)
composite z-score [5]: 1.37
composite z-score [6]: 0.637
composite z-score [7]: 0.0603
composite z-score [8]: 1.15
composite z-score [9]: 0.82
composite z-score [10]: 1.34

CC(C)CON=C1C[C@@H](O)[C@@H](O)[C@@H]2[C@@H]3C(=O)N(Cc4ccccc4)C(=O)[C@@H]3CC[C@@H]12
composite z-score [1]: -0.511
composite z-score [2]: -0.278
composite z-score [3]: -0.737
z-score [4]: -0.28 (inactive)
composite z-score [5]: 0.5
composite z-score [6]: 0.649
composite z-score [7]: 0.571
composite z-score [8]: 0.617
composite z-score [9]: 0.836
composite z-score [10]: -0.269
